# Assay results: article PMC5540273 (PLoS ONE, 2017)
# Read-outs that look alike come from different tables or passages of the source.
# Tests used:
# Details in all cases: n = 1
# [1] = test system: T1, NDR1
# T1 construct: gene STK38
# [2] = test system: NDR2
# [3] = test system: NEK10
# [4] = test system: NEK11
# [5] = test system: NEK1
# [6] = test system: NEK2
# [7] = test system: NEK3
# [8] = test system: NEK4
# [9] = test system: NEK5
# [10] = test system: NEK6
# [11] = test system: NEK7
# [12] = test system: NEK9
# [13] = test system: T2, NIK
# T2 construct: gene MAP3K14
# [14] = test system: T3, NIM1
# T3 construct: gene MGC42105
# [15] = test system: NLK
# [16] = test system: T4, OSR1
# T4 construct: gene OXSR1
# [17] = test system: PAK1
# [18] = test system: PAK2
# [19] = test system: PAK3
# [20] = test system: PAK4
# [21] = concentration: 1 μM, replicates: in singlicate
# 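Note: KINOMEscan kinase panel screen.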
structure (smiles),measurement,setting,value
CC(C)(C)c1ccc(C(=O)Nc2cn3cc(-c4cccnc4)ccc3n2)cc1,%Inh,[1]; [21],49%
same,%Inh,[2]; [21],0%
same,%Inh,[3]; [21],2%
same,%Inh,[4]; [21],0%
same,%Inh,[5]; [21],13%
same,%Inh,[6]; [21],8%
same,%Inh,[7]; [21],54%
same,%Inh,[8]; [21],0%
same,%Inh,[9]; [21],31%
same,%Inh,[10]; [21],13%
same,%Inh,[11]; [21],4%
same,%Inh,[12]; [21],0%
same,%Inh,[13]; [21],20%
same,%Inh,[14]; [21],22%
same,%Inh,[15]; [21],1%
same,%Inh,[16]; [21],0%
same,%Inh,[17]; [21],36%
same,%Inh,[18]; [21],36%
same,%Inh,[19]; [21],51%
same,%Inh,[20]; [21],24%
COc1cc(Nc2nccc(N3CCC(NC(=O)Nc4cc(C)ccc4C)C3)n2)cc(OC)c1OC (centres unmarked) [GSK1379762],%Inh,[1]; [21],0%
same,%Inh,[2]; [21],0%
same,%Inh,[3]; [21],20%
same,%Inh,[4]; [21],0%
same,%Inh,[5]; [21],22%
same,%Inh,[6]; [21],25%
same,%Inh,[7]; [21],9%
same,%Inh,[8]; [21],4%
same,%Inh,[9]; [21],91.6%
same,%Inh,[10]; [21],1%
same,%Inh,[11]; [21],54%
same,%Inh,[12]; [21],32%
same,%Inh,[13]; [21],32%
same,%Inh,[14]; [21],27%
same,%Inh,[15]; [21],0%
same,%Inh,[16]; [21],9%
same,%Inh,[17]; [21],11%
same,%Inh,[18]; [21],4%
same,%Inh,[19]; [21],29%
same,%Inh,[20]; [21],0%
COc1cccc(-c2cc(-c3c[nH]nc3-c3ccccn3)ccn2)c1 [GW680338],%Inh,[1]; [21],16%
same,%Inh,[2]; [21],19%
same,%Inh,[3]; [21],4%
same,%Inh,[4]; [21],0%
same,%Inh,[5]; [21],0%
same,%Inh,[6]; [21],0%
same,%Inh,[7]; [21],5%
same,%Inh,[8]; [21],13%
same,%Inh,[9]; [21],14%
same,%Inh,[10]; [21],0%
same,%Inh,[11]; [21],0%
same,%Inh,[12]; [21],1%
same,%Inh,[13]; [21],19%
same,%Inh,[14]; [21],21%
same,%Inh,[15]; [21],6%
same,%Inh,[16]; [21],0%
same,%Inh,[17]; [21],0%
same,%Inh,[18]; [21],0%
same,%Inh,[19]; [21],9%
same,%Inh,[20]; [21],9%
Cc1csc(-c2nc(Nc3ccncc3)c3ccccc3n2)n1 [GW869640],%Inh,[1]; [21],27%
same,%Inh,[2]; [21],25%
same,%Inh,[3]; [21],17%
same,%Inh,[4]; [21],9%
same,%Inh,[5]; [21],0%
same,%Inh,[6]; [21],0%
same,%Inh,[7]; [21],19%
same,%Inh,[8]; [21],28%
same,%Inh,[9]; [21],0%
same,%Inh,[10]; [21],4%
same,%Inh,[11]; [21],0%
same,%Inh,[12]; [21],16%
same,%Inh,[13]; [21],32%
same,%Inh,[14]; [21],40%
same,%Inh,[15]; [21],64%
same,%Inh,[16]; [21],17%
same,%Inh,[17]; [21],12%
same,%Inh,[18]; [21],56%
same,%Inh,[19]; [21],28%
same,%Inh,[20]; [21],9%
Fc1cc(Cl)ccc1Nc1ccnc2cc(-c3ccc(CN4CCCCC4)o3)ccc12 [GW560116],%Inh,[1]; [21],9%
same,%Inh,[2]; [21],18%
same,%Inh,[3]; [21],5%
same,%Inh,[4]; [21],4%
same,%Inh,[5]; [21],0%
same,%Inh,[6]; [21],0%
same,%Inh,[7]; [21],0%
same,%Inh,[8]; [21],0%
same,%Inh,[9]; [21],4%
same,%Inh,[10]; [21],0%
same,%Inh,[11]; [21],0%
same,%Inh,[12]; [21],0%
same,%Inh,[13]; [21],10%
same,%Inh,[14]; [21],0%
same,%Inh,[15]; [21],16%
same,%Inh,[16]; [21],0%
same,%Inh,[17]; [21],2%
same,%Inh,[18]; [21],5%
same,%Inh,[19]; [21],0%
same,%Inh,[20]; [21],0%
Cc1ccc(NC(=O)Nc2cccc(C(F)(F)F)c2)cc1 [GSK955403],%Inh,[1]; 1 µM,15%
same,%Inh,[2]; 1 µM,17%
same,%Inh,[3]; 1 µM,24%
same,%Inh,[4]; 1 µM,0%
same,%Inh,[5]; 1 µM,7%
same,%Inh,[6]; 1 µM,3%
same,%Inh,[7]; 1 µM,5%
same,%Inh,[8]; 1 µM,0%
same,%Inh,[9]; 1 µM,0%
same,%Inh,[10]; 1 µM,0%
same,%Inh,[11]; 1 µM,0%
same,%Inh,[12]; 1 µM,0%
same,%Inh,[13]; 1 µM,8%
same,%Inh,[14]; 1 µM,0%
same,%Inh,[15]; 1 µM,15%
same,%Inh,[16]; 1 µM,0%
same,%Inh,[17]; 1 µM,24%
same,%Inh,[18]; 1 µM,5%
same,%Inh,[19]; 1 µM,0%
same,%Inh,[20]; 1 µM,4%
CCCc1ccc(S(=O)(=O)NC2CCN(c3ccnc(Nc4ccc(F)cc4)n3)C2)cc1 (centres unmarked) [GSK1379715],%Inh,[1]; [21],0%
same,%Inh,[2]; [21],0%
same,%Inh,[3]; [21],3%
same,%Inh,[4]; [21],1%
same,%Inh,[5]; [21],88%
same,%Inh,[6]; [21],0%
same,%Inh,[7]; [21],4%
same,%Inh,[8]; [21],5%
same,%Inh,[9]; [21],10%
same,%Inh,[10]; [21],0%
same,%Inh,[11]; [21],0%
same,%Inh,[12]; [21],0%
same,%Inh,[13]; [21],23%
same,%Inh,[14]; [21],18%
same,%Inh,[15]; [21],0%
same,%Inh,[16]; [21],17%
same,%Inh,[17]; [21],0%
same,%Inh,[18]; [21],2%
same,%Inh,[19]; [21],3%
same,%Inh,[20]; [21],0%
